In PubChem BioAssay (Tox21):
Inconclusive results are not listed. A number with no mark means an inactive call. The source made the active and inactive calls. Calls follow the shape of the dose curve; as a rule, active = well fitted inhibition curve with a large enough effect in the signal ratio in the repeat runs, with a control signal flat; inconclusive = weak or mixed curves, or effect the other way; inactive = flat fitted curve, though single readings scatter; the % refers to the signal ratio.

Each compound was assayed against D(2) dopamine receptor (Homo sapiens) (UniProt P14416) (assay: Dopamine D2 receptor (DRD2) small molecule antagonists, cell-based qHTS assay (AID 1963595)). Details: HEK293-DRD2 cAMP HTRF antagonist mode; series mostly up to 92.4 µM; activity change, negative = inhibition: at the top concentration.
Sequence of D(2) dopamine receptor (Homo sapiens) (P14416 whole entry, looked up): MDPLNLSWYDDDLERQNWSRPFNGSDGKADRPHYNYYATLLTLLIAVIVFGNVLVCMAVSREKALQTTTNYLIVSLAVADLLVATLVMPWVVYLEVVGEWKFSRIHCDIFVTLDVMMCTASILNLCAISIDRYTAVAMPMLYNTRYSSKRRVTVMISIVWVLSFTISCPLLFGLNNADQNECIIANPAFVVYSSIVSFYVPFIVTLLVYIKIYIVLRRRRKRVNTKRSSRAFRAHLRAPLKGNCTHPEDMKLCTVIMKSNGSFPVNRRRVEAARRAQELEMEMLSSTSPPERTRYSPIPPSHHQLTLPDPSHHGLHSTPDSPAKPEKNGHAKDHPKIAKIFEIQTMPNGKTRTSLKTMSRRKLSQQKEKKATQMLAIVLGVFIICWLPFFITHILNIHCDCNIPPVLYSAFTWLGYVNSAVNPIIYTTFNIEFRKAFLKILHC
Excerpt: National Center for Advancing Translational Sciences [NCATS]
Division of Preclinical Innovation [DPI]
U.S. Environmental Protection Agency [EPA]
National Institutes of Environmental Health Sciences [NIEHS]
National Toxicology Program [NTP]
U.S. Food and Drug Administration [FDA]
DRD2 is the D2 subtype of the dopamine receptor, which is coupled to Gi subtype of G protein-coupled receptor. This G protein-coupled receptor inhibits adenylyl cyclase activity. The DRD2-HEK293 cell line stably expressing D2 dopamine receptor can be used for screening agonists and antagonists of interactions between D2 and its ligands. The Hek293-DRD2 cAMP assay is based on HTRF technology. It measures changes of cAMP accumulation in response to Gi coupled GPCR activation or inhibition.
Tox21 Assay Protocol Summary:
DRD2-Hek293 cells were dispensed at 600 cells/3uL/well in 1536-well white plates using a Multidrop Dispenser. After the assay plates were incubated at a 37 C/5% CO2 incubator for 24 h, 1 uL of Ro20-1724 at final concentration of 0.1 mM was transferred to the assay plate by a Flying Reagent Dispenser. Following Ro20-1724 addition, 23 nL of compound dissolved in DMSO, positive controls or DMSO only was added to the assay plates via Wako pintool station. The assay plates were incubated at room temperature for 10 min. Next, 1 uL of mixture of NKH477 (final concentration at 200 nM) and quinpirole (final concentration at 12 nM) was added into the plates. After the assay plates were incubated at room temperature for an additional 30 min, 2.5 ul/well of cAMP-d2 and 2.5 ul/well of anti-cAMP-cryptate were added respectively into the assay plates using a Flying Reagent Dispenser. The plates were incubated at room temperature for 1 h. The fluorescence intensity in the plates was measured at 340 nm excitation and 665 & 620 nm emission by an Envision plate reader.
% is scaled to controls: 0 for no effect and ±100 for the full control effect; potency is read from the fitted curve at half-maximal effect.

| Compound | activity change, negative = inhibition | Potency |
| --- | --- | --- |
| O=CC=O | 15.5% |  |
| COc1cc(CC(C)N)c(OC)cc1Br (stereo not given) | -3.48% |  |
| BrCBr | -0.374% |  |
| [Hg+2].[I-].[I-] |  | 27.3 µM (active) |
| Oc1ccc2ccc3cccc4ccc1c2c34 | -3.29% |  |
| COc1cccc([C@@]2(O)CCCC[C@@H]2CN(C)C)c1 | 7.76% [at 42.5 µM] |  |
| CCC1(C2=NCCN2)Cc2ccccc2O1 (stereo not given) | -5.54% [at 42.5 µM] |  |
| CCCC[P+](CC)(CCCC)CCCC (tested in a mixture with another compound) | 5.5% |  |
| O=[N+]([O-])c1cccc2cccnc12 | -10.9% |  |
| CCCN(CCC)c1c([N+](=O)[O-])cc(S(N)(=O)=O)cc1[N+](=O)[O-] |  | 30.6 µM (active) |
| c1ccc2cc3c(cc2c1)-c1cccc2cccc-3c12 | 2.26% |  |
| CCOc1cc(C(C)(C)C)ccc1C1COC(c2c(F)cccc2F)=N1 (stereo not given) | -29.6% [at 42.5 µM] |  |
| C=CC(=O)N(C)C | -3.36% |  |
| O=C1CN2CCOC2(c2ccccc2Cl)c2cc(Cl)ccc2N1 (stereo not given) | -6.4% [at 42.5 µM] |  |
| O=C1Nc2ccc(Cl)cc2C(c2ccccc2)=NC1O (stereo not given) |  | inactive |
| ClC1=C(Cl)C2(Cl)C(CBr)CC1(Cl)C2(Cl)Cl (stereo not given) |  | inactive |
| O=C(Cc1ccccc1)OCc1ccccc1 | 8.41% |  |
| CC(C)(C)c1ccc(O)cc1 |  | inactive |
| CCOP(=S)(OCC)Oc1ccc(Cl)cc1Cl | -1.74% |  |
| CNC(=O)Oc1cc(C)c(N(C)C)c(C)c1 | -10.1% |  |

| Compound | activity change, negative = inhibition | Potency |
| --- | --- | --- |
| Cc1cc(=O)[nH]o1 | 12.7% |  |
| C[C@]12CC[C@@H](O)C[C@@H]1CC[C@@H]1[C@@H]2CC[C@]2(C)C(=O)CC[C@@H]12 | -2.35% |  |
| Clc1cc2c(cc1Cl)Oc1cc(Cl)c(Cl)cc1O2 | -6.33% [at 0.348 µM] |  |
| O=C(O)C(F)(F)C(F)(F)C(F)(F)C(F)(F)C(F)(F)C(F)(F)C(F)(F)C(F)(F)C(F)(F)F | -5.5% |  |
| CC(C)[N+](=O)[O-] | 13.6% |  |
| Cc1ccc(-c2c(Cl)nc(C#N)n2S(=O)(=O)N(C)C)cc1 | -6.1% |  |
| COC(=O)/C=C(\C)OP(=O)(OC)OC | 3.74% |  |
| [Cl][Hg][c]1ccccc1 |  | 13.7 µM (active) |
| N#CCCSCCC#N | 2.94% |  |
| CN | 3.63% |  |
| CNNC | -16.8% |  |
| CCCCOC(=O)c1ccccc1N | -1.21% |  |
| C=CC(C)(CCC=C(C)C)OC(=O)c1ccccc1N (stereo not given) | 1.52% |  |
| CCOP(=S)(OCC)Oc1cc(-c2ccccc2)on1 | 0.836% |  |
| CC(=O)c1cc(C(C)(C)C)cc2c1CCC2(C)C | 3.7% |  |
| C[C@]12Cc3cn[nH]c3C[C@@H]1CC[C@@H]1[C@@H]2CC[C@@]2(C)[C@H]1CC[C@]2(C)O | 1.76% [at 42.5 µM] |  |
| COP(N)(=S)OC | -1.41% |  |
| CCCN | 9.89% |  |
| CC1(C)C(/C=C(\Cl)C(F)(F)F)C1C(=O)OC(C#N)c1cccc(Oc2ccccc2)c1 (stereo not given) | -1.07% |  |
| O=C1c2ccccc2C(=O)c2ccccc21 | -1.46% [at 18.9 µM] |  |
